Screening results: PubChem, several laboratories
Shown are actives, neighbours in structure and some others; about 1.8% of the full set was active somewhere.
PriA SSB inh = inhibitors of Klebsiella pneumoniae PriA binding to SSB C-terminal tail, primary screen, biochemical, AlphaScreen | PriA–SSB C-terminal tail interaction (Klebsiella pneumoniae) | AlphaScreen SSBct-PriA binding, biotinylated peptide | inhibition, % at 33 µM | actives 0.6% (n = 430,000) | AID 1272365, 2023; in the data active means inhibition mostly above about 37%, no sharp cut-off; inactive means mostly below about 20%;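 further: plate controls were negative control peptide for no effect and reference peptide for full effect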
Mtb hypoxia rep = PubChem AID 1159583; M. tuberculosis hypoxia-regulated fluorescent reporter, fluorescence; fluorescence inhibition, % (no concentration beside the values); actives 0.1% (n = 300,000); in the data active means fluorescence inhibition mostly above about 23%, no sharp cut-off; inactive means mostly below about 17%
DUSP3 inh = VHR1 phosphatase inhibitors, primary screen, biochemical, absorbance, uHTS. Dual specificity protein phosphatase 3 (Homo sapiens), P51452. recombinant VHR phosphatase, pNPP absorbance. inhibition, % at 13.3 µM. actives 0.52% (n = 290,000). AID 1654, 2009; in the data active means inhibition above about 50%
Target sequence (P51452 whole entry, looked up): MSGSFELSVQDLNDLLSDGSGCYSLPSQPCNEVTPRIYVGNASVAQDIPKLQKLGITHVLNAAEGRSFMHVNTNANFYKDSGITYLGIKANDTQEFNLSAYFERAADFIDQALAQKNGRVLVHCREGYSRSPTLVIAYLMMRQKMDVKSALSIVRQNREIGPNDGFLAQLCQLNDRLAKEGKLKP
PfHsp40 rescue = rescue of yeast from PfHsp40 toxicity, primary screen, S. cerevisiae, ATP luminescence | actives 0.68% (n = 340,000) | S. cerevisiae expressing PfHsp40, growth rescue | AID 504582, 2011 | growth rescue, % at 12.5 µM; in the data active means growth rescue above about 28%, passing the limit was not always enough; inconclusive means no clear call, values can overlap the other calls;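 further: yeast W303a lacking pdr1 and pdr3 grown in galactose medium; growth measured after three days at 30 °C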
RN4220 kill = growth inhibition of S. aureus RN4220, primary screen, OD600 | actives 0.33% (n = 330,000) | inhibition, % (no concentration beside the values) | 16 h; in the data active means inhibition above about 85%;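 further: plate controls were untreated cells for no effect and reference antibiotic for full effect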
ugtP null kill = growth inhibition of ugtP-null S. aureus, primary screen, RN4220 ugtP deletion, OD600. 16 h. growth inhibition, % (concentration not given with the values). actives 0.54% (n = 330,000). AID 1259309, 2017; in the data active means growth inhibition above about 68%;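 further: plate controls were untreated wells for no effect and antibiotic for full effect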
The depositor's hits bear a star; ? = inconclusive; · = no result given.

SMILES	PriA SSB inh	Mtb hypoxia rep	DUSP3 inh	PfHsp40 rescue	RN4220 kill	ugtP null kill
Cc1cc(NC(=O)c2cccc3[nH]ccc23)ccc1Br	10	·	·	·	·	·
CCCN1CCCc2cc(CCNS(=O)(=O)c3ccc(OC)c(Cl)c3)ccc21	44*	·	·	·	·	·
COc1ccc(NS(=O)(=O)c2cccc3nsnc23)cc1OC	-9	15	51*	1	4	7
COc1ccccc1NC(=O)NC(C)(C)CC(C)(C)C	-8	·	·	·	·	·
COc1ccc(-c2cc3c(SCC(=O)N4CCN(c5ccccc5F)CC4)nccn3n2)cc1	-10	·	·	·	·	·
Cc1ccc(-c2nc3ccc([N+](=O)[O-])cc3[nH]2)cc1	-1	19	7	111*	-1	-9
O=C(CSc1nc(-c2ccco2)cc(C(F)(F)F)n1)c1cccc(Cl)c1	-2	·	·	·	·	·
O=S(=O)(NC1CC2CCC1C2)c1ccc2c(c1)OCCO2 (configuration not stated)	-12	·	2	0	3	3
CC(NC(=O)CN1CCN(c2ccccc2F)CC1)c1ccccc1 (configuration not stated)	-13	-1	29	0	3	4
CSCCC(NC(=O)c1ccccc1Br)C(=O)NNC(=O)c1ccncc1 (configuration not stated)	0	27*	·	-1	-2	3
O=C(c1ccc(CS(=O)Cc2cccc(Cl)c2)o1)N1CCN(C2CCCCC2)CC1 (configuration not stated)	-4	4	-15	0	-3	95*
Br/C(C=NNc1nc2ccccc2[nH]1)=C\c1ccccc1	22	·	·	·	·	·
O=C(O)C1Cc2[nH]cnc2C(c2ccc(F)cc2)N1 (configuration not stated)	-6	10	17	61*	3	5
O=C(CN1CCN(c2nccn2-c2ccccc2F)CC1)N1CCc2ccccc21	44*	·	·	·	·	·
C(C#CCCCCCCCCC[n+]1ccccc1)#CCCCCCCCCC[n+]1ccccc1	-2	·	-3	?	100*	101*
CC(Oc1ccccc1F)C(=O)NCCOc1ccc(F)cc1 (configuration not stated)	-20	·	·	·	·	·
CCOc1cc(C(=O)NCCc2ccc3c(c2)CCCN3C)cc(OCC)c1OCC	36*	·	·	·	·	·
O=C(COc1ccccc1F)N1CCN(c2ncnc3c2nnn3-c2ccccc2)CC1	3	·	·	·	·	·
COc1cccc(OC)c1C(=O)N[C@@H]1C(=O)N2[C@@H]1SC(C)(C)[C@@H]2C(=O)O	6	·	·	0	·	·
c1ccc(-c2cc3ccccc3nc2N2CCCC2)cc1	-148	·	11	1	0	85*
Cc1ccc(NC(=O)c2ccc(Cl)c(NC(=O)c3cccs3)c2)cc1	-13	2	18	35*	8	3
Cc1ccc(Nc2c(-c3ccccn3)nc3cc(C)ccn23)cc1	97	23	29	0	100*	100*
O=C(O)CSc1nnc(-c2ccccc2O)n1Cc1ccccc1	-22	5	18	0	4	1
O=C(NCCn1ccc(C(F)(F)F)n1)C1(c2ccc(Cl)cc2)CCCC1	-10	·	·	·	·	·
CCOC(=O)c1csc(NC(=O)c2cc(C)n(C)n2)n1	-9	·	·	·	·	·
SMILES	PriA SSB inh	Mtb hypoxia rep	DUSP3 inh	PfHsp40 rescue	RN4220 kill	ugtP null kill
CCCCc1ccc(NC(=S)Nc2ccc(Nc3ccc(OC)cc3)cc2)cc1	84*	10	-13	3	-1	-5
O=Cc1ccc2ccc3cccnc3c2n1	81*	-1	57*	6	5	1
O=C(C[C@H](Sc1cccc2cccnc12)c1ccc(OC(F)F)cc1)c1ccco1	83*	·	·	·	·	·
COC(=O)c1cc2c(-c3ccccc3)c(C)c3ccccn3c-2c1C(=O)OC	66*	18	6	0	-15	-39
CC(NC(=O)CN1CCc2ccccc21)c1ccccc1 (configuration not stated)	0	11	54*	-1	5	1
CC(=NNC(=S)Nc1ccccc1Cl)c1ccccn1	32	·	·	200*	·	·
COCc1cc(CN2CCN(C)CC2)c(O)c2ncccc12	98	20	18	1	4	3
COc1ccc(C=NNc2nc(N3CCCC3)nc(N3CCCC3)n2)c(OC)c1OC	-2	-3	·	·	2	1
O=C(CS(=O)c1ccccc1[N+](=O)[O-])Oc1ccc(Br)cc1 (configuration not stated)	-12	-9	22	68*	0	3
CCN(CC)S(=O)(=O)c1ccc(-c2nnc(SCc3nnc(-c4ccc(C)cc4)o3)o2)cc1	2	-3	16	0	6	-6
Cc1ccc(C)n1-c1ccc(C(=O)Nc2nc(-c3ccccn3)cs2)cc1	81	·	·	·	·	·
Cc1c(Cl)ccc2c1NC(=O)[C@]21N[C@@H](CCC(N)=O)[C@H]2C(=O)N(c3ccc(F)cc3)C(=O)[C@H]21	-9	2	15	-2	4	0
O=C(O)CCc1ccc(-c2ccc(Br)cc2)n1-c1cccc(O)c1	-4	-9	10	2	35	85*
CC(O)(CNC(=O)C1(c2cccs2)CCCC1)Cc1ccco1 (configuration not stated)	7	·	·	·	·	·
O=S(=O)(Nc1ccc(-c2ccc3nnc(-c4cccs4)n3n2)cc1)c1ccccc1	-18	·	·	·	·	·
Cc1ccc(OCC(=O)NN=Cc2ccco2)c(C)c1	2	10	·	·	2	2
Cc1ccc(NC(=O)Cn2nc3c4c(cccc4c2=O)-c2ccccc2-3)cc1C	3	·	·	·	·	·
CSc1ccc(C(=O)Nc2nc3ccc(Br)cc3s2)cc1	2	·	·	·	·	·
Cn1c(SCC(=O)NNC(=O)c2ccccc2O)nnc1-c1ccccc1	7	19	-11	106*	3	4
COc1ccc(CCNc2oc(Cc3cccc4ccccc34)nc2C#N)cc1OC	43*	-7	-5	6	1	-18
O=C(NN=C1CCS(=O)(=O)c2ccc(F)cc21)c1ccccn1	2	13	·	·	5	5
Cc1cc(C)c(S(=O)(=O)NCCn2nc(C)c(Cl)c2C)c(C)c1	-7	·	·	·	·	·
CCCC1CCC(c2ccc(C(=O)NN)cc2)CC1 (configuration not stated)	2	8	18	2	-12	98*
CCCCCCCn1c2c(c(=N)c3c1CCC3)CCCC2	-3	·	0	-1	11	99*
O=[N+]([O-])c1cc(Cl)ccc1Nc1ccccc1	89*	8	16	-2	2	15
O=C(Cn1c(=O)oc2ccccc21)NCCCn1ccnc1-c1ccccc1	4	·	·	·	·	·
Clc1cccc(OCCCn2ccnc2)c1	2	·	18	-1	5	2
CC(=NNc1nc2ccccc2s1)c1ccncn1	-3	·	·	150*	·	·
O=C1NC(=O)/C(=C/c2ccccc2OCc2ccccc2)S1	-6	11	3	2	63	62
Cc1onc(-c2ccccc2)c1C(=O)NC(=S)NNC(=O)c1ccc(O)cc1	15	-5	8	7	29	-9
